Measured values published in the supplement of paper PMC6555819.

Tests used:
Test in all cases: PBM binding z-score (relative to random genomic background probes); higher = stronger binding; sequences stand for … in GC…GCGATTGACAGCGTAGAATGAAGG
[1] = tested on: FXR:RXRa (NR concentration 270 nM, RXRa partner concentration 90 nM)
Procedure, shortened: (§1)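 Custom Agilent 4×180K protein-binding microarrays carried double-stranded probes, each with a 34-nt variable region. These regions held direct-repeat seeds, single-nucleotide variants, half-site ablations and random human genomic background sequences. Ligand-free nuclear receptor dimers were incubated on the arrays for 1 h, antibodies against each partner (one per run) detected binding, and scanned fluorescence was regression-normalized. Binding z-scores take the random background probes as reference.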

[2] = tested on: LXRa:RXRa (NR concentration 270 nM, RXRa partner concentration 90 nM)
Procedure, shortened: as §1

[3] = tested on: LXRa homodimer (NR concentration 270 nM)
Procedure, shortened: as §1

[4] = tested on: LXRb:RXRa (NR concentration 270 nM, RXRa partner concentration 90 nM)
Procedure, shortened: as §1

[5] = tested on: LXRb homodimer (NR concentration 270 nM)
Procedure, shortened: as §1

[6] = tested on: PPARa:RXRa (NR concentration 270 nM, RXRa partner concentration 90 nM)
Procedure, shortened: as §1

[7] = tested on: PPARg:RXRa (NR concentration 180 nM, RXRa partner concentration 90 nM)
Procedure, shortened: as §1

[8] = tested on: PPARg:RXRa 270nM:90nM, anti-RXR (NR concentration 270 nM, RXRa partner concentration 90 nM)
Procedure, shortened: as §1

[9] = tested on: PPARg:RXRa 30nM:10nM, anti-RXR (NR concentration 30 nM, RXRa partner concentration 10 nM)
Procedure, shortened: as §1

[10] = tested on: PPARg:RXRa 90nM:30nM, anti-RXR (NR concentration 90 nM, RXRa partner concentration 30 nM)
Procedure, shortened: as §1

[11] = tested on: PPARg:RXRa DBDmut IVT, anti-RXR (DBD mutation: RXRa K156A/R161A, NR concentration 270 nM, RXRa partner concentration 90 nM)
Procedure, shortened: as §1

[12] = tested on: PPARg:RXRa IVT, anti-PPARg (NR concentration 270 nM, RXRa partner concentration 90 nM)
Procedure, shortened: as §1

[13] = tested on: PPARg DBDmut:RXRa IVT, anti-PPARg (DBD mutation: PPARg1 K132A/R137A, NR concentration 270 nM, RXRa partner concentration 90 nM)
Procedure, shortened: as §1

[14] = tested on: PPARg DBDmut IVT, anti-PPARg (DBD mutation: PPARg1 K132A/R137A, NR concentration 270 nM)
Procedure, shortened: as §1

[15] = tested on: PPARg homodimer (NR concentration 180 nM)
Procedure, shortened: as §1

[16] = tested on: PXR:RXRa (NR concentration 270 nM, RXRa partner concentration 90 nM)
Procedure, shortened: as §1

[17] = tested on: PXR homodimer (NR concentration 270 nM)
Procedure, shortened: as §1

[18] = tested on: RARa:RXR (NR concentration 270 nM, RXRa partner concentration 90 nM)
Procedure, shortened: as §1

[19] = tested on: RARa homodimer (NR concentration 270 nM)
Procedure, shortened: as §1

[20] = tested on: RARb:RXRa (NR concentration 270 nM, RXRa partner concentration 90 nM)
Procedure, shortened: as §1

Sequence | PBM binding z-score [1] | PBM binding z-score [2] | PBM binding z-score [3] | PBM binding z-score [4] | PBM binding z-score [5] | PBM binding z-score [6] | PBM binding z-score [7] | PBM binding z-score [8] | PBM binding z-score [9] | PBM binding z-score [10] | PBM binding z-score [11] | PBM binding z-score [12] | PBM binding z-score [13] | PBM binding z-score [14] | PBM binding z-score [15] | PBM binding z-score [16] | PBM binding z-score [17] | PBM binding z-score [18] | PBM binding z-score [19] | PBM binding z-score [20]
GCTCGGAGGACAAGGTCGGAGCTTTGTCCGTAGA | -0.163 | -0.153 | -0.91 | -0.475 | -1.14 | 0.143 | -1.09 | -0.163 | -1.12 | -0.578 | -1.06 | -0.138 | -1.21 | -1.93 | -0.925 | -0.155 | -0.823 | 0.146 | -1.12 | 1.59
ATAGGTAGGTTACATCCGGGTCATTCAGGCTATG | 2.31 | 4.03 | 1.3 | 2.53 | 0.566 | 3.17 | 2.36 | 2.74 | 0.814 | 1.92 | 3.73 | 3.91 | 0.843 | 0.221 | 1.99 | 3.53 | 3.04 | 3.51 | 1.15 | 2.39
GGAACGAGGCCAAGTTGATAGCAGAGTTTGATGG | -0.211 | -0.562 | -0.768 | -0.914 | -0.878 | 0.0938 | 0.353 | 0.159 | -0.422 | -0.286 | 1.98 | 0.981 | -1.22 | -0.68 | -0.613 | -0.452 | 0.241 | -0.778 | -0.416 | 1.36
ACTTACGGGTCAACGTGGTTATAGCACGCGTATA | 6.4 | 4.01 | 0.422 | 3.75 | 0.534 | 5.52 | 5.08 | 5.39 | 1.88 | 4.03 | 3.4 | 3.77 | 1.64 | 1.34 | 2.74 | 3.45 | 0.0483 | 4.28 | 1.23 | 4.02
TCATATAGGTAAATGCTAGGTGAAAATCCGATCT | 0.903 | 0.851 | 0.275 | 0.71 | 0.611 | 1.17 | 0.91 | 1.95 | 4.01 | 3.06 | 3.71 | 2.37 | 1.79 | 1.14 | 1.06 | 0.505 | 0.518 | 0.922 | 1.61 | 0.432
CCAGACAGGTGAGGAGGTAACTCAGCCTCGATTA | -0.0226 | 0.276 | 0.253 | 0.35 | -0.29 | 0.831 | 0.403 | 0.546 | -0.128 | 0.0478 | 0.968 | 0.86 | -0.637 | -0.654 | 0.632 | 0.016 | 0.482 | 0.341 | 0.613 | 0.524
GCTTATAGATCAAGGTTAAGAAAGACTAAGCTAA | 0.198 | 0.766 | -0.148 | 0.438 | -0.382 | 1.4 | 0.991 | 1.57 | 0.403 | 1.13 | 0.775 | 0.678 | 0.643 | 0.713 | 0.58 | 0.457 | -0.0715 | 0.879 | 0.134 | 0.997
CTCGAAAGGTCGTGCTCAGGGGAGTATACCAAAC | 4.81 | 3.33 | 0.243 | 3.32 | 0.229 | 4.69 | 2.3 | 3.33 | 0.905 | 2.16 | 0.876 | 1.67 | 0.228 | 0.455 | 1.54 | 2.79 | 0.224 | 3.43 | -0.0621 | 3.88
AGAATGAGGTTAAGATCAGGGAGACAGAATACAT | 2.07 | 1.66 | 0.293 | 1.69 | -0.0325 | 3.31 | 2.15 | 2.29 | 0.947 | 1.62 | 3.04 | 2.59 | 1.8 | 0.747 | 0.955 | 1.26 | 0.933 | 1.95 | 0.709 | 1.91
TAGCCTAGGTCATGGGCCAGTATACCACGCGAAC | 4.32 | 3.28 | 0.195 | 2.24 | -0.333 | 4.04 | 3.78 | 3.66 | 0.829 | 2.59 | 1.08 | 2.99 | 0.0326 | -0.324 | 1.77 | 1.62 | -0.133 | 2.54 | -0.386 | 3.7
TCTCGGAGGACGCGAAGGTCAGAGCTTTCCAGAG | 0.524 | 0.815 | -0.319 | 0.715 | -1.33 | 1.69 | -0.182 | 1.06 | 1.62 | 1.21 | 0.846 | -0.0947 | -1.23 | -1.47 | 0.0628 | 1.33 | -0.286 | 1.61 | -0.357 | 2.7
CGAACGAGGGCATGAGTTGATAGCAAATGCCGAT | 0.545 | 0.339 | -0.654 | 0.279 | -0.902 | 1.71 | 1.35 | 1.57 | 0.0506 | 0.976 | 3.29 | 2.03 | -0.334 | -0.825 | -0.0859 | 0.562 | -0.209 | 0.5 | -0.431 | 2.11
ATATTTAGGTTATCGGGTCATTCAGTTTGCGCAT | 3.46 | 3.38 | 3.11 | 3.44 | 2.37 | 4.75 | 5.55 | 5.51 | 3 | 4.66 | 6.89 | 6.64 | 4.67 | 4.42 | 4.15 | 3.9 | 8.95 | 4.06 | 4.33 | 2.93
CCTACAGGGCCAAAAAGGTCATTGATGCCGATAA | 4.22 | 4.32 | 2.83 | 4.2 | 0.284 | 4.61 | 1.51 | 2.74 | 0.52 | 1.49 | -0.0995 | 0.938 | -1.38 | -1.06 | 2.94 | 5.28 | 4.66 | 5.28 | 1.42 | 4.26
